Measurements taken from PubChem BioAssay (NCI).
Compounds without any hit were thinned out: in the full panel of roughly 83,000, 20% have a hit.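 Assay: single dose, 48 h. Readout: percent growth (0 = no net growth; negative = cell death). Active: <10.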 Values without a mark were called inactive. Activity calls are given as the source filed them.

These compounds were tested on NCI-H322M lung (assay: NCI-60 one-dose screen, 48 h (100 = growth as untreated, 0 = no growth, -100 = all killed)). Settings: 10 µM unless noted.
`COc1cc(/C=C/C(=O)c2ccc(N3CCN(C)CC3)cc2)ccc1F` was tested, and the growth was 84.2%. For `O=C(Nc1cccc(-c2nc(-c3ccc(NC(=O)c4cccnc4)cc3Cl)no2)c1)Nc1ccc(NC(=O)C2CC2)c(C(F)(F)F)c1`, the growth was -30.7% (active). Work on `CCNC(=O)Oc1ccc(/C(=C(/C)c2ccc(Cl)cc2)c2ccc(OCCN3CCCC3)cc2)cc1` yielded a growth of 93.3%. `CS(=O)c1nccc(-c2c(-c3ccc(F)c(OCc4ccc(F)cc4)c3)nc3sccn23)n1` (stereo not drawn) was tested, and the growth was 62.7%. In the case of `CN1CCN(c2ccc(NC(=O)Nc3ccc4c(ccn4-c4cccc(C(N)=O)n4)c3)cc2C(F)(F)F)CC1`, the growth is reported as 58.3%. In the case of `O=c1oc2ccc(-c3ccc(F)cc3F)cc2c(=O)n1-c1ccc(F)c(F)c1`, the growth is reported as 6.5% (active). `N#Cc1c(NC(=O)c2ccc(F)c(Cl)c2)sc2c1CCC(=O)C2` gave a growth of 53.6%. In the case of `CC(C)SC1=NC(=C(C(=N1)NC2=ClC=CC=C2)C#N)C3=CC=CC=C3`, the growth is reported as 28%. Work on `CCOC(=O)c1c(NCC(=O)Nc2cccc(Cl)c2)sc2c1CCCC2` yielded a growth of 91.4%. `COc1ccc([C@H]2[C@H](O)C(=O)N2c2cc(OC)c(OC)c(OC)c2)cc1` showed a growth of 47.9%. `O=c1[nH]c2cc(Cl)ccc2n1C1CCN(c2ccc3nnc(Cl)n3n2)CC1` gave a growth of 87.7%. In the case of `O=C1[C@@H]2Cc3c([nH]c4ccccc34)[C@H](c3c(Cl)cccc3Cl)N2C(=O)CN1C1CCN(Cc2ccccc2)CC1`, the growth is reported as 77.7%. Compound `CS(=O)(=O)c1ccc2c(c1)c1c(n2Cc2ccc(Cl)cc2)CCCC1` has a growth of 87.7%. `O=C(CCCCCCN1CC(=O)N2[C@@H](c3ccc(Cl)c(F)c3)c3[nH]c4ccccc4c3C[C@H]2C1=O)NO` showed a growth of 86.1%. `O=C(c1ccc(O)cc1)[C@@H]1[C@@H]2CCCN2[C@@]2(C(=O)N(C(=O)c3ccc(F)cc3)c3ccccc32)[C@H]1c1ccc(F)cc1` showed a growth of 98.6%. For `COc1cc(-c2nc(SCc3ccc(C)cc3)[nH]c(=O)c2C#N)ccc1OCc1ccccc1`, the growth was 104%. `CN(C)C(=O)c1ccccc1-n1cnc2ccccc2c1=O` gave a growth of 98.5%. Compound `CCN1C(=O)N(CC)C2SC(N/N=C/c3ccccc3)=NC21` (stereo not drawn) has a growth of 51.7%. In the case of `CCOC(=O)Nc1ccc(-c2nc(-c3cccc(O)c3)c(-c3ccnc(Br)c3)[nH]2)cc1`, the growth is reported as 54.7%. `O=C1c2c(c3c4cc(Br)ccc4[nH]c3c3ccc4ccccc4c23)C(=O)N1CCN1CCCCC1` was tested, and the growth was 78%. With `CN(C)CCn1c2ccc(N)cc2c2nc3ccccc3nc21` the growth was 34.7%. `COc1ccc(-c2cc(-c3cccc4ccccc34)n3c(n2)nc2ccccc23)cc1` gave a growth of 73.5%. For `Nc1c(C(=O)c2ccccc2)sc2nc(-c3cnccn3)cc(-c3cccs3)c12`, the growth was 100%. `CCOC(=O)c1c(Nc2ccccc2)nn2c(-c3ccc(OC)c(OC)c3)ccnc12` showed a growth of 92.5%. `O=C(COc1ccc(C2SCC(=O)N2c2ccccc2)cc1)c1ccccc1` (stereo not drawn) showed a growth of 103%. In the case of `CCn1c2ccc(/C=N/OCCCN(C)C)cc2c2cc(/C=N/OCCCN(C)C)ccc21`, the growth is reported as -11.6% (active). With `N/C(=N\OC(=O)CSc1nc2ccccc2s1)c1ccc2ccccc2c1` the growth was 101%. Compound `COc1ccc(-c2nc3cc(Cl)c(Cl)cc3n2CC(=O)N=Nc2c(O)[nH]c3ccc(Br)cc23)cc1` has a growth of 41%. With `Oc1ccc(-c2nnc(SCc3ccc(O)c4ncccc34)o2)cc1` the growth was 19.8%. For `CC1=CC(=O)CC(C)(C)[C@@]1(O)/C=C/C(C)=C\C(=O)O`, the growth was -11.3% (active). For `O=C(N/N=C\c1ccc(Cl)cc1)c1ccc2nc(-c3ccc(Br)cc3)[nH]c2c1`, the growth was 41.3%. `CS(=O)(=O)c1nccc(-c2c(-c3ccc(F)c(OCc4ccccc4)c3)nc3sccn23)n1` gave a growth of 22.3%. `C=CCn1c(SCC(=O)Nc2ccc(OC)cc2)nnc1-c1ccc(Cl)cc1` gave a growth of 96.4%. In the case of `CN1C(=O)N(C)C2Nn3c(s/c(=C\c4ccccn4)c3=O)=NC21` (stereo not drawn), the growth is reported as 103%. `Oc1ccc(-c2nnc(SCc3ccc(O)c4ncccc34)n2-c2ccccc2)cc1` was tested, and the growth was 19.2%. `Fc1ccccc1/C=C(/C1=NCCN1)n1cnc2ccccc21` gave a growth of 90%. For `COc1cnc2c(c1)C(=O)c1c-2n(CCCn2ccnc2)c(=O)c2cc(OC)c(OC)cc12`, the growth was -8.33% (active). In the case of `CC[C@@](C)(NC(=O)C(C)(C)NC(=O)[C@@H](NC(=O)[C@@H]1CCCN1C(=O)C(C)(C)NC(=O)[C@H](CC(C)C)NC(=O)CNC(=O)C(C)(C)NC(=O)[C@@H](NC(=O)C(C)(C)NC(=O)[C@H](CCC(N)=O)NC(=O)[C@H](C)NC(=O)C(C)(C)NC(=O)[C@H](C)NC(=O)C(C)(C)NC(=O)[C@H](C)NC(=O)C(C)(C)NC(C)=O)C(C)C)C(C)C)C(=O)N[C@@H](CCC(N)=O)C(=O)N[C@@H](CCC(N)=O)C(=O)N[C@H](CO)CC1CCCCC1`, the growth is reported as 48.8% [5 µM].
